# Screen size: about 53,000 sequences; about 3,700 (7%) were called active.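 The calls were made as follows: active = gene knockdowns whose robust z-score for IL-1 alpha signal is at least 2 or at most -2, so actives lie on both sides; inactive = the rest.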 The sample as a whole holds a higher share of actives than the screen did.
# Test: Components of the Cytosolic LPS Sensing Pathway: Gene Identification via Genome-wide siRNA Screen;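 also: robust z of the log signal after scaling to non-targeting control siRNA wells of the plate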
# Settings: RAW264.7 macrophages, IL-1a HTRF, actives lie on both sides, screened at 100 nM (by protocol), cells primed 5 h with Pam3CSK4 first
# Method in brief: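 Read-out: IL-1a HTRF on supernatant, divided by plate negative-control median ×100, log-transformed and converted to robust z-score. Cells were RAW264.7 given 100 nM siRNA, Pam3CSK4-primed 5 hours, then LipidA-transfected 24 hour.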
row,Sequence,z-score
1,CGCGAGCUCAGAAUACAUGTT against Btn1a1,2.5 (active)
2,GCCAGCGUACUCUUUUUAUTT against Ocln,-0.694 (inactive)
3,GCUGGCUUUGAUUUAUGGATT against Prkar1a,5.06 (active)
4,GGAUGUAACUGAAAGAGAATT against Fam133b,-1.11 (inactive)
5,GCAGGAUAUGUAAAGGUUUTT against Gimap3,-0.924 (inactive)
6,CCAGGAUUGAUUUAGAAAATT against BC107364,1.29 (inactive)
7,GGAAAAAGAUGUCCUAUCUTT against Rufy2,-1.08 (inactive)
8,CCAACCAAAGAUGAAUUGUTT against Usp19,-0.445 (inactive)
9,GCUUGAUUGUCAGUUGGAATT against Tcp11,-0.364 (inactive)
10,GGUAGAAGAAUGCAUAAUGTT against Sema3e,0.82 (inactive)
11,CGUAGACUCCAAGCUCAAUTT against Ddx54,-1.31 (inactive)
12,GCAAACUCCAGCUCAACGATT against Galnt4,-1.19 (inactive)
13,GGUUCAGCUGACGUAAAAATT against BC048562,-2.1 (active)
14,GGCGACCACUUUGUCUACATT against Plekhg3,1.1 (inactive)
15,GGAGGAAUACGUAUACUUCTT against Dipk1c,2.16 (active)
16,GGUUACAGAGAGACAUCAUTT against Cdk5rap2,0.942 (inactive)
17,GGGUCUAGAGUGCAUCUUCTT against Krt78,0.418 (inactive)
18,GGUGACUUGUAAAGAUUUUTT against Dstn,0.234 (inactive)
19,CCACUGAUAACUCGAUUUGTT against Nrp1,-0.228 (inactive)
20,GGAAAGAUUUCGAACAAUCTT against Rab1a,1.66 (inactive)
21,GGCACAGUUCCUCAGUAUGTT against Hspbap1,1.76 (inactive)
22,GGGAGUUAAACUUCUCUGCTT against Tlr13,-0.0637 (inactive)

row,Sequence,z-score
1,GGGAGUAGAGAUCAAAGGCTT against Cfb,-0.0723 (inactive)
2,GGUCAAGAGUGCCCUAAAATT against Olfr398,-1.63 (inactive)
3,CCUUCAGACUGUCAACAAUTT against Chrm2,-0.386 (inactive)
4,GCUCUGUCUUAAGAGACUATT against Smo,2.39 (active)
5,GGCCAAGUCUGGAAUCACUTT against Angel2,-2.42 (active)
6,GCGAUUCGUCUUCGAGUUCTT against Fam161a,0.483 (inactive)
7,GGCCUACUUCCUACUCAAATT against Tbx10,-1.85 (inactive)
8,GGAUGGAUUACUGAAAGUUTT against Wdr35,0.715 (inactive)
9,CCAUUAUUGGCCCAUGCUCTT against Babam1,-2.75 (active)
10,CCGUAGUAGAGAAAUUACATT against Exoc6,0.419 (inactive)
11,GGAAUUGUAGAAAGUGUUGTT against Adh4,1.66 (inactive)
12,GGGACAGAGCCGAAAGAGUTT against Mrpl33,-1.39 (inactive)
13,GAAUCGGAGGACAAAAUACTT against Emx1,0.368 (inactive)
14,GCUGGUGUCGGCAAAUCCUTT against Wnk1,-0.62 (inactive)
15,GGUGGAGGAACGAAAGUUUTT against Ribc1,0.625 (inactive)
16,GGUCGCUAUUAAGAUCAUUTT against Mark4,0.491 (inactive)
17,CCUGAGACCGAAUUUUACCTT against Cer1,-0.209 (inactive)
18,CGCGAUUCAGCUCAUUCUCTT against Slitrk1,0.83 (inactive)
19,GGAGACCUUACCACUUGAATT against Ephx1,-1.2 (inactive)
20,UCAUUAGUAUCCUCCGUAUTT against Olfr919,0.27 (inactive)
21,GUUACCUCAGUGUUAUACUTT against Olfr45,1.7 (inactive)
22,CCUUAUAGCAUAAGCUUUATT against Olfr768,2.04 (active)

row,Sequence,z-score
1,CGAGUUUGUAAUGAUGCUATT against Cabp4,2.51 (active)
2,CGACGCAUUGAGGCAAUCUTT against Camsap3,-0.483 (inactive)
3,GGAGCUGUGCGGUCUGUUATT against Mul1,-0.626 (inactive)
4,GGGUGUGCUUCAUAUCAAATT against 2210407C18Rik,0.812 (inactive)
5,GGGAGAAAAAGGCAUUUUUTT against Them5,0.46 (inactive)
6,GCCAUAUCAACUCAGAUCATT against Ssh2,5.04 (active)
7,GGAUUCAAAGCUUCCUUUATT against Eras,0.115 (inactive)
8,GGAAAGAUGUGGUCCAGCUTT against Sirt3,0.373 (inactive)
9,GGUAUGCUCUCUGUUGACUTT against Olfr922,0.472 (inactive)
10,GGAGUCAAAAAAAAUGCAATT against Ribc1,1.17 (inactive)
11,GCUCCAUGAAUGUCCAACATT against Sphkap,-2.41 (active)
12,GGGACUCGAGUUUCAUCUATT against Casc1,0.768 (inactive)
13,GCCUAUCAGUAUCAUAGUUTT against Dnajc10,0.905 (inactive)
14,GGCCUCCUAUAGACGGGAUTT against Vdac3,2.49 (active)
15,GGAACUCAAAUUGAAAAGGTT against Manea,-0.135 (inactive)
16,CCCUUUCCUAUUUGUUAUGTT against Serpinb3d,0.754 (inactive)
17,CGGAAUCAUACAUUGGUUCTT against Zfp217,1.22 (inactive)
18,CGGAGUGUACCAUCUACACTT against Agpat4,0.193 (inactive)
19,AUUGCAUUGUAUUCACUUGTT against Psg22,0.777 (inactive)
20,GGCAACUUUAUACACAAACTT against Vmn1r13,-0.283 (inactive)
21,GGCAAAUGGAAAAUUCUGCTT against Rlim,0.982 (inactive)
22,GCGAUUACUACUUGAAACUTT against Fa2h,-0.384 (inactive)

row,Sequence,z-score
1,GCAUCCUGGCUUAUCCAUUTT against Hmgb1,-0.393 (inactive)
2,GGCUAUGAGGACUCCUAUGTT against Plekha7,-2.53 (active)
3,GGCAAACAAAUGGUUUGUUTT against Zfp324,-0.544 (inactive)
4,GCUCUACCCAAUCAAGACCTT against Asb14,0.31 (inactive)
5,GCACAGCUUUUUGGAUCUGTT against Zfyve26,-0.75 (inactive)
6,GGAAAAGAAACCAGUUUCUTT against C230012O17Rik,-2.07 (active)
7,GGUCAACCUCAAAGUCUUUTT against Il17a,0.581 (inactive)
8,GCUAAGUUAAGCUUAAUACTT against Rbl1,3.33 (active)
9,GGCCUGCUUUGUUCUGAAUTT against Olfr846,-2.53 (active)
10,GGACAGUGUCUAGAUAUUGTT against Fbln5,-1.18 (inactive)
11,GCUCAUAAAACUCCAAAAGTT against Mob4,-0.713 (inactive)
12,GGUUGAAAAGUAUCAAAGATT against Pus7l,-0.359 (inactive)
13,GGGAUGGACAAGUUGUACUTT against Renbp,-0.101 (inactive)
14,GGACACUUACGUCAUCGAGTT against Rtca,-0.814 (inactive)
15,CCGUGGAAACAGUCCUGAATT against Nudcd1,0.646 (inactive)
16,GGAAGAAGAACUGAAGACATT against Ctnnbl1,2.22 (active)
17,GCUCAAAUAACUCCACCACTT against Pola1,-1.73 (inactive)
18,GGCAGCAGCACUGAUUACUTT against Gjc2,-2.17 (active)
19,CGUGUCAUACAGGUGUGGUTT against Lhx8,2.11 (active)
20,CCUCAACUCCCUGUCACACTT against Rnaseh2a,0.944 (inactive)
21,AGUAUUCUUUGCUUUCCUUTT against Olfr822,0.731 (inactive)
22,GGGAGAUGCAACCUCUCUUTT against Dennd5b,2.91 (active)

row,Sequence,z-score
1,GGAUUGGGUUACAUACAGATT against Scgb2b2,-0.0731 (inactive)
2,GGCCAGGUAACUCUUACAATT against Trpv1,1.12 (inactive)
3,GGCUGGAUACUCAGUGCUATT against Abhd16b,6.41 (active)
4,GGAGGUUACCUUCUACAGCTT against Cxcr2,0.694 (inactive)
5,GGCAAAAAGAUAGGAGCUGTT against Txn1,0.57 (inactive)
6,CCAAGGGUUGCUUCGAGCATT against Upk1a,-0.489 (inactive)
7,GCAUCCUUCACUCAAAUAUTT against Aspa,3.17 (active)
8,GGGACAAAGAAAAUCUACUTT against Ehf,0.637 (inactive)
9,GGCAGAACCCUUUGAUGACTT against Fos,-0.0931 (inactive)
10,CCCUCAUUGUAACCUUAACTT against Olfr792,-2.27 (active)
11,CCCUAAUUCUUAGGCCUUUTT against Bloc1s3,-0.242 (inactive)
12,GGAACUGUUUCUCUUUCCUTT against Rad9a,-1.45 (inactive)
13,GGCCCUCAAACAGUGCAAATT against Chchd10,2.09 (active)
14,GGGAGAGAGUUGGCUCUGATT against Prg3,-0.184 (inactive)
15,GGUAUUGGUCCAAUUUUUCTT against Gng7,0.187 (inactive)
16,GGAACAAGAAGAAGAAAAATT against Slco3a1,-1.03 (inactive)
17,CCCAUCCAUACAAAAAUGATT against Polm,-1.73 (inactive)
18,CCAAUAACUUCGCUUAUAUTT against Ms4a2,-0.389 (inactive)
19,GGCCAUCAAGAGUUUCUUUTT against Nr0b1,0.876 (inactive)
20,GCGGAUGCAAAUCGAUGAATT against Cep135,-0.507 (inactive)
